The values that follow come from ChEMBL document CHEMBL3988442, “University of Dundee, Small-Polar-MMV Screening Library” (2021).

In all, about 48,000 compounds went through this assay and about 13,000 (27%) showed an effect of 50% or more. This is one part of the list.

The subject of the assay is Wolbachia pipientis. The assay can be described thus: Anti-Wolbachia Cell-Based Screen. The assay is classed as functional. More on the design: scale not given: in the data most compounds retested in dose-response had high values. As to conditions: 5 µM.
For the compound `Cc1noc(CNc2ccc(OC(F)F)cc2OC(F)F)n1`, the “Percent Effect” value was -10.63%.

With `COc1nc(N2CCN(C(C)=O)CC2)ncc1Br`, the “Percent Effect” value is recorded as -6.459%.

Consider `CC(=O)N1CC(=O)N(c2ccccc2)CC12CCN(Cc1ccoc1)C2.O=C(O)C(F)(F)F` (stereo not given), for which the “Percent Effect” value turned out to be 103.1%.

`COc1ncccc1C(=O)N1CCCC1c1nc(-c2ccccc2)n[nH]1` (stereo not given): the “Percent Effect” value is listed as 0.4619%.

`CCc1n[nH]c(C2CN(Cc3nc(C4CC4)no3)CCO2)n1` (stereo not given): the “Percent Effect” value is reported as 14.51%.

For the compound `CCCC(=O)N1CCC(c2nc(O)c3c(n2)CCN(C2CCCC2)C3)C1` (stereo not given), the “Percent Effect” value turned out to be 91.38%.

Turning to `CC(C)n1nc(Cn2cccn2)c2c1CN(C1CCOC1)C2.O=C(O)C(F)(F)F` (stereo not given), the “Percent Effect” value was -7.587%.

`COc1cccc(NC(=O)NCC(C)(O)CCSC)c1OC` (stereo not given): the “Percent Effect” value was -0.9088%.

Turning to `Fc1cccc(-c2nc(CN3CCOC(Cn4cncn4)C3)co2)c1` (stereo not given), the “Percent Effect” value is reported as -2.254%.

Take `Cc1c(C(=O)N(C)c2ccccc2)cccc1N(C)S(C)(=O)=O`: the “Percent Effect” value stood at 104.7%.

As for `N[C@@H]1c2ccccc2C2(CCN(C(=O)c3ccc(Cl)cn3)CC2)[C@H]1O`, the “Percent Effect” value is 2.711%.

Consider `CCn1cc(NC(=O)NC(CO)Cc2c[nH]c3ccccc23)cn1` (stereo not given), for which the “Percent Effect” value was -9.205%.

`Cn1c(=O)c2c(n3ncnc13)NC(=O)CC2c1cccc(Br)c1` (stereo not given): the “Percent Effect” value worked out at 114.2%.

On to `Cc1ccc2cc(CN(C)Cc3nccs3)c(=O)[nH]c2c1`, for which the “Percent Effect” value is -5.099%.

As for `CN1CCOC(C)(C(=O)Nc2nc(C(C)(C)C)cs2)C1` (stereo not given), the “Percent Effect” value is reported as 82.99%.

In the case of `Cc1n[nH]c(C)c1-c1nccnc1CC1CCN(C(C)C)CC1`, the “Percent Effect” value is 127%.

Take `CN(Cc1nnc(C2CC2)n1C)C1CCN(Cc2ccon2)C1` (stereo not given): the “Percent Effect” value is listed as -8.64%.

For the compound `CC(NC(=O)COc1ccccc1I)C1CC1` (stereo not given), the “Percent Effect” value is given as 10.59%.

Regarding `CCN(CC)CC(=O)N1CCN(CCCc2ccncc2)CC1`, the “Percent Effect” value was 2.413%.

With `CN(C)C(=O)c1c[nH]nc1C1CCN(S(=O)(=O)c2ccc(Cl)cc2)CC1`, the “Percent Effect” value is 131.9%.

Turning to `O=C(c1cnn(-c2ccccc2Cl)c1)N1CCN(CCO)CC1`, the “Percent Effect” value turned out to be 103.1%.

For `CC(C)S(=O)(=O)N1C[C@@H](O)[C@H](N(C)Cc2ccc(F)cc2)C1`, the “Percent Effect” value is listed as 92.86%.

As for `Cc1nn(CC(C)C)c(N(C)C)c1CNCc1cc2ccccc2[nH]1`, the “Percent Effect” value is on record as 5.6%.

For the compound `CC(C)Oc1ncc(C(=O)N2CCC(NC(=O)C3CC3)CC2)cc1Cl`, the “Percent Effect” value is reported as -2.3%.

`CC(C)C1CN(Cc2nccn2C)CCC(=O)N1CC1CC1` (stereo not given): the “Percent Effect” value was -0.2084%.

On to `O=C(NCc1ccc(-n2cncn2)nc1)c1ccoc1`, for which the “Percent Effect” value turned out to be 0.1706%.

Regarding `O=C(CCc1cc(Cl)no1)N1CCCCC1CCn1ccnc1` (stereo not given), the “Percent Effect” value is given as -6.627%.

Regarding `COC(C)(C)CC(C)NC(=O)NC1CCN(Cc2ccccn2)CC1` (stereo not given), the “Percent Effect” value was determined as 2.912%.

On to `CC(=O)N1CC(=O)N(c2cnn(C)c2)CC12CCN(Cc1ccoc1)C2` (stereo not given), for which the “Percent Effect” value is -11.13%.

`CCc1cc(NCCNc2ccncc2C)n2nc(C)c(C)c2n1`: the “Percent Effect” value is 11.08%.

As for `COc1c(CNCc2ccc(C(=O)N3CCCC3)cc2)c(C)nn1C.Cl`, the “Percent Effect” value stood at 173.2%.

`O=C1O[C@@H]2CN(Cc3cc4ccccc4o3)C[C@@H]2N1Cc1ccccn1`: the “Percent Effect” value was 8.786%.

`O=C(NCCCN1CCOCC1)c1ccc(-n2ccc3ccccc32)s1`: the “Percent Effect” value was 91.37%.

Turning to `COCCN(C)C[C@@H]1CCC[C@@H]2CN(c3cc(OC)ncn3)C[C@@H]21.O=C(O)C(F)(F)F`, the “Percent Effect” value is listed as -6.847%.

As for `COCCNC(=O)C1CN(Cc2cccc(C)n2)Cc2ccnn2C1.O=C(O)C(F)(F)F.O=C(O)C(F)(F)F` (stereo not given), the “Percent Effect” value worked out at 6.488%.

For the compound `CC(=O)N1CCCN(C(=O)NCCNc2cnccn2)CC1`, the “Percent Effect” value is recorded as 106.7%.

Consider `CCC(CO)NC(=O)Nc1cc(F)ccc1SCC(F)F` (stereo not given), for which the “Percent Effect” value is reported as 1.4%.

With `O=C(Nc1cccc(CNCc2cccs2)c1)C1CCCC1`, the “Percent Effect” value is 0.6832%.

As to `OC(CN(Cc1ccccc1)Cc1cccnc1)c1ccco1` (stereo not given), the “Percent Effect” value turned out to be -6.799%.

Consider `O=C1NCCN1C1CCN(Cc2nc(-c3ccsc3)no2)CC1`, for which the “Percent Effect” value was 100.1%.

With `CCCNC(=O)C(C)NC(=O)Nc1ccccc1SC(F)F` (stereo not given), the “Percent Effect” value is -20.86%.

As to `Cc1cccc(CN2CCCC3(Cc4ccccc4CNC3=O)C2)n1` (stereo not given), the “Percent Effect” value is given as 122.4%.

For the compound `CCNC(=O)N1CCC(Nc2nccc(NCC)n2)CC1`, the “Percent Effect” value is -9.692%.

Regarding `Cc1cc(C)n(C2CCCN(C(=O)c3ccc(F)cc3F)C2)n1` (stereo not given), the “Percent Effect” value was found to be 0.0476%.

For `CCc1nccn1C1CCCN(C(=O)c2cn3cccnc3n2)C1` (stereo not given), the “Percent Effect” value is given as -0.7445%.

Take `Cc1ccc(C(C(=O)O)N2CCCN(Cc3ccccn3)CC2)c(F)c1` (stereo not given): the “Percent Effect” value stood at -1.838%.

Consider `Cc1noc(C)c1CNc1c(N2CCCC2)cccc1N1CCCC1`, for which the “Percent Effect” value worked out at 3.451%.

Turning to `CN1C(=O)CC(N(C)Cc2nc3ccccc3c(=O)[nH]2)C1=O` (stereo not given), the “Percent Effect” value is listed as -8.963%.

On to `O=S(=O)(NCC1CCN(c2cnccn2)CC1)c1cccs1`, for which the “Percent Effect” value turned out to be 107.7%.

For the compound `CN(C)[C@@H]1CO[C@H](CNC(=O)CC(C)(C)C)[C@H]1O`, the “Percent Effect” value is given as -5.201%.
